Experimental data from PubChem BioAssay (NCI).
The panel holds about 83,000 compounds, 20% with a hit somewhere; the sample as a whole holds those more often.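 Single-concentration screen, 48 h exposure, 96-well plates. Endpoint: percent growth. Below 10 = active.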 A number with no mark means an inactive call. Calls of active or inactive are those of the source.

Each molecule was assayed on KM12 colon (assay: NCI-60 one-dose screen, 48 h (100 = growth as untreated, 0 = no growth, -100 = all killed)). Conditions: 10 µM.
Procedure: Growth inhibition of the KM12 human tumor cell line is measured as a screen for anti-cancer activity. Cells are grown in 96 well plates and exposed to the test compound for 48 hours. Compounds are tested at a single concentration, which is 10^-5 M for most compounds. The reported endpoint is percent growth (GI% or GIPRCNT), where numbers from 0 - 100% represent growth inhibition, and numbers from -100% - 0 represent cell death. For example, a value of 40 represents 60% growth inhibition. A value of 0 means no net growth occurred over the course of the experiment. A value of -40 indicates 40% of cells at the beginning of the experiment died by the end of the experiment. A value of -100 means all cells are dead at the end of the experiment.
NCI-60 Human Tumor Cell Lines Screen was performed using the standard one-dose NCI protocol, which is described in more detail at https://dtp.cancer.gov/discovery_development/nci-60/default.htm.
Compounds with GIPRCNT values below 10 were considered active. Activity score was based on GIPRCNT using the following formula: […]
Score is 0 for GIPRCNT values of 100 or above, 50 for GIPRCNT values of 0, and 100 for GIPRCNT values of -100.

| Compound | growth |
| --- | --- |
| NC(N)=N/N=C(\N=Nc1ccccc1)c1ccc(Cl)cc1 | 20.8% |
| CSc1nc(S(C)(=O)=O)nc2[nH]c(=O)[nH]c12 | 118% |
| COc1cc(/C=C2\CCCC3=C2N=C2SC(C)=CN2C3c2cc(OC)c(OC)c(OC)c2)cc(OC)c1OC (stereo not given) | -80.4% (active) |
| COCCn1cc(-c2nc(-c3cccnc3)cs2)c2cc(F)ccc21 | 69.4% |
| Clc1ccc(C2=NN=C3C(Cc4ccccc4)=Nc4ccccc4N3C2)cc1 | 63.6% |
| C#CC(C)(O)[C@@H]1C[C@H](CC(=O)O)C1(C)C (stereo not given in full) | 108% |
| OCC1OC2C(NC(=S)N2c2ccccc2)C(O)C1O (stereo not given) | 103% |
| CCOC(=O)c1sc2ncnc(Nc3ccc(NC(=O)Nc4ccc(Cl)cc4)cc3)c2c1C | 55.3% |
| COc1ccc(Cl)cc1Nc1nc(C(F)(F)F)ccc1C(=O)N/N=C/c1cc(OC)c(OC)c(OC)c1 | 30.6% |
| COc1ccc2nc(-c3ccc(Cl)cc3)cc(-c3nnc(SC/C(=N\O)c4ccccc4)n3-c3ccccc3)c2c1 | 69.2% |
| O=C(O)Cc1ccc(O)c(O)c1 | 98.6% |
| O=C(Nc1ccc2c(O)cc(S(=O)(=O)O)cc2c1)c1ccc([N+](=O)[O-])cc1 | 97.2% |
| COc1ccc(-c2cc(-c3ccc(Cl)cc3)nc(SCCCC(=O)NO)n2)cc1 | 18% |
| CCOC(=O)/C(=C(\C)N)C1CC(=O)NC1=O (stereo not given) | 121% |
| N#Cc1c(-c2ccc(Cl)cc2)n(O)c2ccccc12 | 15.9% |
| CCCN1CN2C(=O)N3CN(CCC)CN4C(=S)N(C1)C2C34 (stereo not given) | 101% |
| CNC(=O)c1cc(Oc2ccc3c(c2)sc2nc(-c4ccc(N)cc4)cn23)ccn1 | 20.7% |
| Nc1ccn(Cc2nnc(CCC(=O)c3nc4ccccc4[nH]3)o2)c(=O)n1 | 84.4% |
| O=C(Nc1ccc(NS(=O)(=O)c2ccc(F)cc2)cc1)C12CC3CC(CC(C3)C1)C2 | 99.4% |
| Cc1ccc(-n2c(C)nn3c(=O)c4c5c(sc4nc23)CN(C)CC5)cc1 | 96% |

| Compound | growth |
| --- | --- |
| N=C1S/C(=C/c2ccc(-c3ccc4c(c3)C(=O)NC4=O)o2)C(=O)N1c1ccc(Br)cc1 | 46.4% |
| Nc1cc(-c2ccncc2)c[nH]c1=O | 104% |
| CC(C)(C)c1nn(-c2ccccc2)c2c1CC1(CN2Cc2ccc(Cl)cc2)C(=O)c2ccccc2C1=O | 89.6% |
| Cc1cc(O)ccc1C1=NN(c2ccc(S(C)(=O)=O)cc2)C(=O)CC1 | 47.6% |
| CC(=O)C1CCC2C3CC=C4CC(SC(=N)N)CCC4(C)C3CCC12C (stereo not given) | 31.8% |
| COc1cc2cc(Oc3ccc(NC(=O)c4cccc(C(F)(F)F)c4)cc3)c(C)nc2cc1OC | 25.8% |
| CN(C)CCCN1c2ccccc2CCc2ccc(Cl)cc21 | 79.3% |
| CC(=O)O[C@@]12CO[C@@H]1C[C@H](O)[C@@]1(C)C(=O)[C@H](O)C3=C(C)[C@@H](OC(=O)[C@H](O)[C@@H](NC(=O)OC(C)(C)C)c4ccccc4)C[C@@](O)([C@@H](OC(=O)c4ccccc4)C12)C3(C)C (stereo not given in full) | 29.6% |
| COc1cccc(N=Nc2cccc(OC)c2)c1 | 95.8% |
| CN(C)CCCOc1ccccc1NC1=C(Cl)C(=O)C(Nc2ccccc2OCCCN(C)C)=C(Cl)C1=O | -34.2% (active) |
| COc1cc2c3c(n(C4CCN(C)CC4)c(=O)c2cc1OC)-c1cc2c(cc1C3=O)OCO2 | 75.9% |
| CC(C)(C)OC(=O)N1CCc2c(sc3ncnc(N/N=C/c4ccc(Br)cc4)c23)C1 | 46.6% |
| CC[C@@H](C(=O)[C@H](C)[C@H](O)[C@@H](C)[C@H]1O[C@H]([C@@H](CC)C(=O)O)CC[C@H]1C)C1O[C@]2(C=C[C@@H](O)[C@]3(CC[C@@](C)([C@H]4CC[C@](O)(CC)[C@H](C)O4)O3)O2)[C@H](C)C[C@@H]1C (stereo not given in full) | 24.5% |
| O=[N+]([O-])c1cccc(/C=N/NC(=S)NC23CC4CC(CC(C4)C2)C3)c1 | 95.2% |
| CC(C)N(CCOc1ccc(-c2nc3sccn3c2-c2ccnc(S(C)(=O)=O)n2)cc1)C(C)C | 90.4% |
| Cc1c2c(nn1C(=O)c1nn(-c3ccc(Cl)cc3)cc1O)-c1ccccc1CC2 | 29.5% |
| COC(=O)C1(O)NC(=C(C#N)C#N)C(C#N)=C1C(=O)c1ccc(OC)c(OC)c1 (stereo not given) | 105% |
| CS(=O)(=O)c1nccc(-c2c(-c3cccc(OCc4ccccc4)c3)nc3sccn23)n1 | 50.7% |
| CC1=NN(C(=O)c2nn(-c3ccc(Cl)cc3)cc2O)C(=O)C1 | 49% |
| O=S(=O)(O)c1ccc(Cl)cc1 | 99.2% |
